In PubChem BioAssay (EPA / NIEHS):
Results filed as inconclusive are left out. Calls of active or inactive are those of the source. How the source made its calls, unless noted: active means hit-call score of the fitted dose curve at least 0.9, where 1 is the maximum; inactive means score below 0.9.

Columns and labels:
[1] = ATG_TCF_b_cat_CIS: Attagene CIS-FACTORIAL HepG2 Assay for human T-Cell-Factor with beta-catenin (TCF/b-cat) (AID 2282965); conditions: HepG2 TCF/beta-catenin cis-reporter transcription, actives raise or lower the signal
Summary of the method: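 Cells of the HepG2 line carry transiently transfected reporter units whose promoters respond to endogenous factors. Twenty-four hours post-dosing, reporter mRNA induction is measured by fluorescent RT-PCR and capillary electrophoresis, with DMSO as baseline.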

[2] = ATG_TAL_CIS: Attagene CIS-FACTORIAL HepG2 Assay for human TAL Basal Promoter (AID 2282966); conditions: HepG2 Attagene cis-factorial TAL promoter reporter; actives raise or lower the signal;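 further: background control endpoint measuring basal TAL promoter reporter mRNA not a specific factor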
Summary of the method: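 After 24 hours of chemical exposure, transfected HepG2 cells yielded RNA that was converted to 6-FAM-labelled, HpaI-digested reporter fragments for capillary electrophoresis. Values derive from bidirectional fitting against DMSO controls.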

[3] = ATG_TGFb_CIS: Attagene CIS-FACTORIAL HepG2 Assay for human Transforming Growth Factor (TGF) (AID 2282967); conditions: HepG2 Attagene CIS TGFb reporter, mRNA transcription; actives raise or lower the signal
Summary of the method: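 Multiplexed cis-reporter HepG2 system, 24 h treatment; mRNA induction read by fluorescence after RT-PCR and CE; DMSO negative control, bidirectional curve fitting.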

[4] = biological target: Estrogen receptor (Homo sapiens) (UniProt P03372); assay: ATG_ERa_TRANS: Attagene TRANS-FACTORIAL HepG2 Assay for human Estrogen Receptor alpha (ERa) (AID 2282970; active means hit-call score of the fitted dose curve at least 0.9, where 1 is the maximum); conditions: HepG2 Attagene TRANS ERa GAL4 reporter, mRNA
Summary of the method: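 Liver-derived HepG2 cells expressing chimeric nuclear receptor-Gal4 proteins from transient transfection were exposed for 24 hours. Gain of reporter mRNA signal versus DMSO, read by capillary electrophoresis of FAM-labelled PCR products, was recorded.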

[5] = biological target: X-box-binding protein 1 (Homo sapiens) (UniProt P17861); assay: ATG_Xbp1_CIS: Attagene CIS-FACTORIAL HepG2 Assay for human X-box Binding Protein 1 (XBP1) (AID 2282972); conditions: HepG2 XBP1 cis-element reporter, Attagene multiplex; actives raise or lower the signal
Summary of the method: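 Reporter transcripts were quantified by RT-PCR with fluorescent primer extension and capillary electrophoresis after 24 h chemical exposure. Cells: transiently transfected HepG2 carrying cis-regulated reporter constructs; data fitted bidirectionally relative to DMSO.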

[6] = biological target: Steroid hormone receptor ERR1 (Homo sapiens) (UniProt P11474); assay: ATG_ERRa_TRANS: Attagene TRANS-FACTORIAL HepG2 Assay for human Estrogen-Related Receptor alpha (ERRa) (AID 2282971; active means hit-call score of the fitted dose curve at least 0.9, where 1 is the maximum); conditions: HepG2 Attagene TRANS reporter, ERRa transactivation
Summary of the method: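 Reporter transcript induction was quantified by RT-PCR and capillary electrophoresis of FAM-labelled, HpaI-cut products after 24 h treatment of HepG2 cells carrying transiently transfected GAL4-UAS reporter units and an exogenous ERRa-Gal4 fusion; activity scored as increase over DMSO.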

[7] = ATG_M_19_TRANS: Attagene TRANS-FACTORIAL HepG2 Assay for M19 Transcription Factor (Internal Marker) (AID 2282974; active means hit-call score of the fitted dose curve at least 0.9, where 1 is the maximum); conditions: HepG2 Attagene TRANS-FACTORIAL M19 internal marker reporter
Summary of the method: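 HepG2 transiently transfected with GAL4-UAS multiplex reporter constructs, exposed 24 h; reporter RNA quantified by RT-PCR, 6-FAM labeling, HpaI digestion and capillary electrophoresis; internal background marker fitted upward versus DMSO.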

[8] = biological target: Nuclear receptor subfamily 1 group I member 3 (Homo sapiens) (UniProt Q14994); assay: ATG_CAR_TRANS: Attagene TRANS-FACTORIAL HepG2 Assay for human Constitutive Androstane Receptor (CAR) (AID 2282969; active means hit-call score of the fitted dose curve at least 0.9, where 1 is the maximum;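 further: activators raise reporter mRNA above DMSO so AC50 marks induction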); conditions: HepG2 Attagene TRANS-FACTORIAL CAR reporter
Summary of the method: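 Transiently transfected HepG2, multiplex TRANS reporters (CAR-Gal4 chimera driving GAL4-UAS reporter). 24 h dosing. Readout: reporter transcript by RT-PCR + capillary electrophoresis, fluorescence intensity; positive direction vs DMSO.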

[9] = ATG_GAL4_TRANS: Attagene TRANS-FACTORIAL HepG2 Assay for GAL4 (Internal Marker) (AID 2282976; active means hit-call score of the fitted dose curve at least 0.9, where 1 is the maximum); conditions: HepG2 Attagene TRANS GAL4 internal marker reporter
Summary of the method: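 First, HepG2 cells were transfected with reporter units under GAL4-UAS control. Next, they were treated with chemical for 24 h. Finally, RNA was reverse-transcribed, PCR-amplified, FAM-labelled and resolved by capillary electrophoresis, with induction scored against DMSO.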

[10] = ATG_VDRE_CIS: Attagene CIS-FACTORIAL HepG2 Assay for human Vitamin D Receptor Element (VDRE) (AID 2282968); conditions: HepG2 VDRE cis-reporter transcription, actives raise or lower the signal
Summary of the method: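 Transient MRTU transfection of HepG2, 24 h compound exposure. Readout: reporter transcripts via RT-PCR and capillary electrophoresis, fluorescence. Bidirectional fit vs DMSO.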

Measured: AC50

Chain of Nuclear receptor subfamily 1 group I member 3 (Homo sapiens) (Q14994 whole entry, looked up, the tested form may be a part): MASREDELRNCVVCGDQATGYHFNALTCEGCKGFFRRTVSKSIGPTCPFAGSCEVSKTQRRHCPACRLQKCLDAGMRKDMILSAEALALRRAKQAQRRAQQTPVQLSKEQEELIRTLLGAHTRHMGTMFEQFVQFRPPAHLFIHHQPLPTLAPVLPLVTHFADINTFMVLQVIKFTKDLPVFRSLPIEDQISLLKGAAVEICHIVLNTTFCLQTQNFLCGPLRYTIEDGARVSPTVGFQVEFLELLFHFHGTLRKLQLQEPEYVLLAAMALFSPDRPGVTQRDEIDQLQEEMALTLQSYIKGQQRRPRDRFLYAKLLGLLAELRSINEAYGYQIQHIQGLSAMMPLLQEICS
Chain of X-box-binding protein 1 (Homo sapiens) (P17861 whole entry, looked up): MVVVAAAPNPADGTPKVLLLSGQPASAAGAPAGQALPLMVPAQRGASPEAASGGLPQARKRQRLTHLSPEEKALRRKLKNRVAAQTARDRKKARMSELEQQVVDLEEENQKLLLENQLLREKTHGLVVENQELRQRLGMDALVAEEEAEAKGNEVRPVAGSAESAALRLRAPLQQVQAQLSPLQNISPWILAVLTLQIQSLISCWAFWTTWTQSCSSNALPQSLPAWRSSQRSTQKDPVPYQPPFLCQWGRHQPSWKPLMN
Chain of Steroid hormone receptor ERR1 (Homo sapiens) (P11474 whole entry, looked up, the tested form may be a part): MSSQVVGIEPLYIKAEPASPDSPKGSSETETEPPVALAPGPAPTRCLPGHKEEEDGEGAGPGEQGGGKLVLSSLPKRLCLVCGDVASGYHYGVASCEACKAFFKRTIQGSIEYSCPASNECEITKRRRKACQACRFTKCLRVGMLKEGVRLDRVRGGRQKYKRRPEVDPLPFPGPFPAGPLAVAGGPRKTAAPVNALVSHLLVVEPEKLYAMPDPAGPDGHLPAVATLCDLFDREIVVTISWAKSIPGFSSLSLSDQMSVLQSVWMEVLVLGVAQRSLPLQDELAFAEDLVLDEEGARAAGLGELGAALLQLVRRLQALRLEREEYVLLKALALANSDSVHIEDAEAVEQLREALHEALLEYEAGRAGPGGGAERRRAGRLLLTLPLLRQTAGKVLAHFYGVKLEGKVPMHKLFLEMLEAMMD
Chain of Estrogen receptor (Homo sapiens) (P03372 whole entry, looked up, the tested form may be a part): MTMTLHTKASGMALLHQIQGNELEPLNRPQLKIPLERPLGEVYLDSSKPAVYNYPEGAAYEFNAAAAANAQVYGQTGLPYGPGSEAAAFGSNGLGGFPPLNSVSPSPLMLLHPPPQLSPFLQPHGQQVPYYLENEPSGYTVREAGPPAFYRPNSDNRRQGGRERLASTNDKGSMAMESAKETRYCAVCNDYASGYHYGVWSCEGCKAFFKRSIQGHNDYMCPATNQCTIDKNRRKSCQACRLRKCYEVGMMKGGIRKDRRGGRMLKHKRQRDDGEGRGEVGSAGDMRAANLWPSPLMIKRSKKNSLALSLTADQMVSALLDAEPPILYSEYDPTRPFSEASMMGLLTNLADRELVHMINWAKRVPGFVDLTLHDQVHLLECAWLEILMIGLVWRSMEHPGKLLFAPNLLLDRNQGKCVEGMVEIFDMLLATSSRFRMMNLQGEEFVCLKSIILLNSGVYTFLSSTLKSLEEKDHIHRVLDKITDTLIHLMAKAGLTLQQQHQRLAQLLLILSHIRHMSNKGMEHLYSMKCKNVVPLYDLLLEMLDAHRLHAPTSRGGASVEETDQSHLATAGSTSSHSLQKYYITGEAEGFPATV

CC(CO)OC(C)CO (stereo not drawn) (tested in a mixture with another compound)
inactive: [1] | [2] | [3] | [4] | [5]

CCc1c(C(=O)NN2CCCCC2)nn(-c2ccc(Cl)cc2Cl)c1-c1ccc(Br)cc1
active: [1] 3.53 µM
inactive: [2] | [3] | [4] | [6] | [5] | [7]

Oc1ccc2ccccc2c1N=Nc1ccccc1
active: [3] 100 µM | [4] 2.86 µM
inactive: [1] | [2] | [8] | [5]

CCCCC(CC)COC(=O)CC(C(=O)OCC(CC)CCCC)S(=O)(=O)O (stereo not drawn)
inactive: [1] | [2] | [3] | [8] | [4] | [5] | [9]

CCOc1ccc2c(c1)C(C)=CC(C)(C)N2
active: [1] 58.1 µM | [3] 151 µM | [4] 40.7 µM | [5] 155 µM
inactive: [2] | [8] | [7]

Oc1ccc2c(c1)OC[C@@H](N1CCC(O)(c3ccc(F)cc3)CC1)[C@H]2O
inactive: [1] | [2] | [8] | [5]
active: [3] 64.6 µM | [4] 6.61 µM

CN[C@H]1CC[C@@H](c2ccc(Cl)c(Cl)c2)c2ccc(S(N)(=O)=O)cc21
inactive: [1] | [2] | [3] | [8] | [6] | [5] | [7] | [9]

O=C(OCCCCCOC(=O)c1ccccc1)c1ccccc1
inactive: [1] | [2] | [3] | [8] | [4] | [5] | [7] | [9]

CCOC(=O)C(C)(C)Oc1ccc(Cl)cc1
inactive: [1] | [2] | [3] | [4] | [6] | [5] | [7] | [9]

NC(=O)Cn1c(=O)cc(CCN2CCN(c3nccc4sccc34)CC2)c2ccc(F)cc21
active: [1] 30.9 µM
inactive: [2] | [3] | [4] | [6] | [5] | [7] | [9]

Cc1cc(NC(=O)C(=O)O)cc(C)c1Oc1ccc(O)c2c1CCC2
inactive: [1] | [2] | [3] | [8] | [4] | [5] | [9]

Cc1ccc(C)c(O)c1C
inactive: [1] | [2] | [3] | [8] | [4] | [5]

CCCCCCCCCCCCCCCC
inactive: [1] | [2] | [3] | [4] | [5]

Cc1cccc([N+](=O)[O-])c1C
active: [4] 44.3 µM
inactive: [1] | [2] | [3] | [8] | [5] | [9]

O=[N+]([O-])C(CO)(CO)CO
inactive: [1] | [2] | [3] | [10] | [6] | [5] | [7] | [9]

CCCCc1ccc2c(n1)[C@@H](c1ccc(OC)cc1C[C@H](C)C(=O)O)[C@H](C(=O)O)[C@H]2c1ccc2c(c1)OCO2
inactive: [1] | [2] | [3] | [8] | [5] | [7] | [9]

COc1ccc(C)cc1N
inactive: [1] | [2] | [3] | [8] | [4] | [5] | [7] | [9]

CC(=O)OCCOCCOCCOC(C)=O
inactive: [1] | [2] | [3] | [4] | [5] | [7] | [9]

NCCO
inactive: [1] | [2] | [3] | [4] | [5] | [7] | [9]

CC(C)(C)c1cc(O)c(C(C)(C)C)cc1O
active: [1] 8.01 µM | [5] 37.6 µM
inactive: [2] | [3] | [4] | [7] | [9]

Nc1nc(N)c2nc(CNc3ccc(C(=O)N[C@@H](CCC(=O)O)C(=O)O)cc3)cnc2n1
active: [1] 116 µM
inactive: [2] | [3] | [4] | [5]

Cc1cc(=O)[nH]c(=S)[nH]1
inactive: [1] | [2] | [3] | [5]
